Data on 24 molecules can be found in publication PMC10163288.

B1: il10ra_site1_normal_mot_8756ee2cf497b5429c717dfc0c0bcfd6_0001_000000186_0001_1_13_H_._HHH_b1_06578_af2_0001_0000300032_0000001_1_af2pred_0001 (protein)
chain: SSSSSIAEEVFRLLREAAELYHEGDKEKAEEILKEAEELAEEANDEIAKVIIEFLKRAIENSSSS
B2: il10ra_site1_normal_mot_HHH_b1_00566_000000151_0001_22_39_H_._HHH_b1_00313_af2_0001_0000700014_0000001_0 (protein)
chain: SSSSDEREEIAILVAEAIILAERRGDKEVAEELWQLLVEAYYHGDPELFREVEELAEKFLSSSSS
B3: il10ra_site1_sap_26_mot_HHH_b2_06857_af2_000000179_0001_42_54_H_._HHH_b1_00069_af2_0001_0000100009_0000001_0_0001_af2pred_0001 (protein)
chain: SSSSSEEREEIYRLIREALELLANGNPEEAEEVLEEAERLAKEANSPLFEFALEAARRKVKSSSS
B4: il10ra_site1_normal_mot_HHH_b2_08186_000000021_0001_43_56_H_._HHH_b1_02914_0001_0000400023_0000001_0 (protein)
chain: SSSSDREERIQELLEEAEELAKEGNPEEAARLLQEAIRLAFELGDEELLKEIWEVLRKVASSSSS
B5: il10ra_site1_normal_mot_HHH_b2_08186_000000021_0001_43_56_H_._HHH_b2_05014_af2_0002_0000100001_0000002_0 (protein)
chain: SSSSDEEELRELIEEAEELLERGNPEEALEVVLRALQLAFELSNAETLQRIWELLKRIATSSSSS
B6: il10ra_site1_sap_21_mot_HHH_b2_02463_af2_000000222_0001_1_19_H_._HHH_b1_01285_0001_0000200013_0000001_0_0001 (protein)
chain: SSSSDEANQEALELVVEAVRLALRGNPEEAKEVLEEARELAREGNNERLVKMIEDMLRALDSSSS
B7: il10ra_site1_sap_26_mot_HHH_b1_01707_000000240_0001_1_17_H_._HHH_b2_07405_0001_0000500060_0000001_0_0001 (protein)
chain: SSSSDQEFARLMMEALHLAFQLRDPETLRELWELYRRYAEEGDPRYEEALEELLEELRERSSSSS
B8: il10ra_site1_normal_mot_HHH_b2_03328_af2_000000127_0001_1_19_H_._f3d5fbb9806109dc41c8faca98c9de00_0001_1_0001_0000300008_0000002_0_af2pred_dldesign_0_af2pred (protein)
chain: LELSRLLSDAVITAKNPELAQRLAEVAREIAEDPSKLEELLAELLEEAKAAGDEEVVALLEKALE
B9: il10ra_site1_normal_mot_HHH_b2_06767_000000020_0001_41_56_H_._HHH_b2_06012_0001_0000200016_0000002_0_af2pred_0001 (protein)
chain: SSSSSVHEAAQLLLRVARALKEGDEELLEELRKELEELLKKLDDERARLAVRAALAAIKNFSSSS
B10: il10ra_site1_sap_27_mot_HHH_b1_06128_000000102_0001_1_20_H_._HHH_b1_02043_af2_0001_0000100004_0000002_0_0001 (protein)
chain: SSSSDVEEEVRELLEEAQRYYEEGNPQEVFRLIEEAIKVASEHGDEEAQKLVHEFLHEMFGSSSS
B11: il10ra_site1_normal_mot_HHH_b2_00984_000000042_0001_1_20_H_._HHH_b1_04863_af2_0001_0000500015_0000001_0 (protein)
chain: SSSSSDEEEELEELLEQLKKALEENDRELVAQLARRLVQLAFRLSDPEALQEAWELIRLLSSSSS
B12: il10ra_site1_normal_mot_HHH_b1_01821_000000158_0001_23_39_H_._HHH_b1_04578_0001_0000500034_0000001_1 (protein)
chain: SSSSSEFQRLAQRAVQLAFRLSDQEVLRRIWELFKRYIEEGDPRLEEELEELLEELEERGSSSSS
B13: il10ra_site1_normal_mot_HHH_b2_00277_af2_000000172_0001_1_17_H_._HHH_b1_06276_0001_0000100006_0000001_0_af2pred_0001 (protein)
chain: SSSSSSTEEEVEELLEEAKRIEDPEERSYVLTEAWALAYRLNDPELEREIEEVAKRLTSSSSSSS
B14: il10ra_site1_sap_17_mot_HHH_b2_04681_000000155_0001_43_57_H_._HHH_b2_07038_af2_0001_0000400013_0000001_0_0001_af2pred_dldesign_0_af2pred (protein)
chain: SSSSSSSDPERILALIRRALEEEDPEKARELLEEALRLAKEAGNEVAIRAAEYLLRQVSSSSSSS
B15: il10ra_site1_normal_mot_HHH_b2_03328_af2_000000127_0001_1_19_H_._HHH_b1_08499_0001_0000200023_0000001_0 (protein)
chain: SSSSDVAEEAYELSRRAAELLYQGNPEEARELLEEAEELLKERGDHVILFAVRLLLRILNSSSSS
B16: il10ra_site1_normal_mot_HHH_b2_00475_000000107_0001_44_57_H_._HHH_b2_03520_0001_0000400025_0000001_0 (protein)
chain: SSSSDEEEVSHLLFRALQLLEEGDKEEAEELVEEAKRIAEESNDPELERYVEIAEHFVKAHSSSS
B17: il10ra_site1_sap_33_mot_HHH_b2_07521_000000141_0001_20_37_H_._HHH_b2_01915_0001_0000700039_0000001_1_0001 (protein)
chain: SSSSSEEVEELLEQARELAEEGDFEEAAKLLLEALQIAAELQDPELLRLVWEVLHEVARLNSSSS
B18: il10ra_site1_sap_40_mot_HHH_b1_00102_af2_000000216_0001_43_57_H_._HHH_b1_07360_0001_0000500039_0000002_0_0001_af2pred_0001 (protein)
chain: SSSSSDEEELEEEAKRLMEELEKHGDPELFTRLAELAKLLAELGNPLFEEVAELLARLQSSSSSS
B19: il10ra_site1_sap_25_mot_HHH_b2_05540_000000178_0001_1_18_H_._ems_p1-15H-GBL-16H-GABBL-16H_0381_0001_0001_0001_0001_0000500025_0000002_0_0001 (protein)
chain: SSSSSDMEELYRRIAELLRRLREVSPEEREELLREAKELAEELNNEYLKRAIEHMARAVNSSSSS
B20: il10ra_site1_sap_27_mot_HHH_b2_02537_000000065_0001_1_20_H_._HHH_b2_03111_af2_0001_0000200010_0000001_0_0001 (protein)
chain: SSSSSAAEELKEIIEELLRLQREGDEEEFEKLIEEAERELKEKGDQLSLRIIEYILRLFHSSSSS
B21: il10ra_site1_normal_mot_HHH_b1_02062_000000185_0001_1_20_H_._HHH_b1_02799_af2_0001_0000300032_0000001_0 (protein)
chain: SSSSDELLQEVYELSREAAELDSDGDKEEAEKILEEAEEIAKELGNELFLFQVEYMLRLLKSSSS
B22: il10ra_site1_normal_mot_8756ee2cf497b5429c717dfc0c0bcfd6_0001_000000186_0001_1_13_H_._HHH_b2_02097_0001_0000100006_0000001_0 (protein)
chain: SSSSDLEEAIELVRRVVELLHEGNVEEARELVEEAEKVVEEAGNDVLRWQLEYLKRLLERDSSSS
B23: il10ra_site1_normal_mot_HHH_b2_02053_af2_000000006_0001_3_19_H_._HHH_b1_07461_0001_0000100009_0000001_0_af2pred_0001 (protein)
chain: SSSSSASEEVRKLLREALELLDKGNPEEAEELVEEAVRIAEENNNPVLLFVAEFLLKDIRGSSSS
B24: il10ra_site1_normal_mot_HHH_b2_00837_af2_000000287_0001_40_54_H_._HHH_b2_01069_af2_0001_0000200019_0000002_0 (protein)
chain: SSSSDEEERIKKLIEEVEELLEEGDPEEALELLFEATHFALELGNAELLREIWELVRSLKSSSSS

A selection follows. The true hit rate is not given.

The target of this test is il10ra, Q13651. As to the kind of experiment: yeast display titration.
Sequence of il10ra, Q13651 (Q13651 whole entry): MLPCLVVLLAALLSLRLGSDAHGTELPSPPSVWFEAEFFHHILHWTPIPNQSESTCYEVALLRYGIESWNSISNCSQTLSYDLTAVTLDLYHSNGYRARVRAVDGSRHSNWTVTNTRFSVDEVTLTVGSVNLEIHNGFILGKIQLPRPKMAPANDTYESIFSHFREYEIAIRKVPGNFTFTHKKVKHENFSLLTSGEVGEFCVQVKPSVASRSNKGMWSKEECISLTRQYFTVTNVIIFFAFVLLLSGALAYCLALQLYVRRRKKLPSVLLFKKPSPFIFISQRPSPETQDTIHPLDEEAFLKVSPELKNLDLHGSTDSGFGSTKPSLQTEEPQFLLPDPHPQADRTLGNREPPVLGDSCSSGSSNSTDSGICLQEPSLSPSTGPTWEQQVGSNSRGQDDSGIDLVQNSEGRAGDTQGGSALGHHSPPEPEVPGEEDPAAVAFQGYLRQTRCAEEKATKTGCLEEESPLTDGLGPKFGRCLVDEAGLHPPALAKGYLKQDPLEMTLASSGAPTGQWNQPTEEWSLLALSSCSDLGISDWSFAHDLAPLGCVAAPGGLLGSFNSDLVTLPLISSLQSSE
For the molecule B1, the “apparent Kd” value is “no binding seen (inactive)”.

With B2, the apparent Kd was 233 to 399 nM (active).

For the molecule B3, the “apparent Kd” value is “no binding seen (inactive)”.

In the case of B4, the “apparent Kd” value is “no binding seen (inactive)”.

For B5, the “apparent Kd” value was “no binding seen (inactive)”.

Turning to B6, the “apparent Kd” value is “no binding seen (inactive)”.

Take B7: the “apparent Kd” value is “no binding seen (inactive)”.

Turning to B8, the “apparent Kd” value is “no binding seen (inactive)”.

For the molecule B9, the “apparent Kd” value was “no binding seen (inactive)”.

Regarding B10, the “apparent Kd” value is “no binding seen (inactive)”.

Turning to B11, the “apparent Kd” value was “no binding seen (inactive)”.

Turning to B12, the “apparent Kd” value is “no binding seen (inactive)”.

As to B13, the “apparent Kd” value was “no binding seen (inactive)”.

On to B14, for which the “apparent Kd” value is “no binding seen (inactive)”.

B15: the “apparent Kd” value is “no binding seen (inactive)”.

For the molecule B16, the “apparent Kd” value is “no binding seen (inactive)”.

For the molecule B17, the apparent Kd was > 2780 nM (inactive).

B18: the “apparent Kd” value is “no binding seen (inactive)”.

For the molecule B19, the “apparent Kd” value is “no binding seen (inactive)”.

For B20, the “apparent Kd” value was “no binding seen (inactive)”.

B21: the “apparent Kd” value was “no binding seen (inactive)”.

As for B22, the “apparent Kd” value was “no binding seen (inactive)”.

Regarding B23, the “apparent Kd” value is “no binding seen (inactive)”.

As to B24, the “apparent Kd” value is “no binding seen (inactive)”.

As usually defined, the apparent Kd is a dissociation constant that holds for the conditions of the assay.
